This is a sample that favours compounds with a hit; in the whole collection about 2.9% have one here.
EP2 modulator: EP2 receptor modulators, cAMP readout, primary screen, cell-based, HTRF cAMP, PGE2 stimulation. Prostaglandin E2 receptor EP2 subtype (Homo sapiens), P43116. EP2-expressing cells, cAMP HTRF FRET, PGE2 co-stimulation. induction, % at 25 µM. 0.83% of 260,000 active. AID 940, 2007;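 active means compounds whose cAMP rise, as percent of the full-agonist control response, exceeds 60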;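 further: rat C6 glioma line stably carrying human EP2 under a CMV promoter; the protocol text gives 20 µM as final concentration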
Rev-erbA mod: modulators of Rev-erb alpha DNA binding, primary screen, biochemical, FITC-DNA, fluorescence polarization, uHTS; Nuclear receptor subfamily 1 group D member 1 (Homo sapiens), P20393; Rev-erbα–FITC-DNA binding, 90 min; activity, % at 10 µM; 0.79% of 370,000 active;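 active means activity above about 14%, limit read from the data; passing the limit was not always enough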
Target sequence (P20393 whole entry, looked up): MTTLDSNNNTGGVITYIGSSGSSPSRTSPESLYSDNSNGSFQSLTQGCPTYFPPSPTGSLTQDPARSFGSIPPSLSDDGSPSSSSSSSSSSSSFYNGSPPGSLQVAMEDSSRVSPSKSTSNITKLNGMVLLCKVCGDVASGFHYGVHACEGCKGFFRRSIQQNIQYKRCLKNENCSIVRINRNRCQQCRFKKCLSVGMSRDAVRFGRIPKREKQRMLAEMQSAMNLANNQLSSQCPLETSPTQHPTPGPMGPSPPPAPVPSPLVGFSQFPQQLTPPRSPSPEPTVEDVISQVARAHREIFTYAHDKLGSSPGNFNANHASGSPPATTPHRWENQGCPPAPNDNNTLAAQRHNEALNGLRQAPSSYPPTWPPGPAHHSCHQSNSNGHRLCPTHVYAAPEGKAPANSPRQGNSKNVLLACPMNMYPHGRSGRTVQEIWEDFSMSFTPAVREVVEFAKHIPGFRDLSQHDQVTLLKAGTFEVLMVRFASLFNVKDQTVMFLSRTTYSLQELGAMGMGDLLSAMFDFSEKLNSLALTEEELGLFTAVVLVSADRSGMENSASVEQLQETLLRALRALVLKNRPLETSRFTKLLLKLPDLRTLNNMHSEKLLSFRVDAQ
PG9 Ab binder: binders of HIV-1 gp120 antibody PG9, primary screen, biochemical, TR-FRET; TR-FRET gp120-PG9 antibody binding; inhibition, % at 6.7 µM; 0.43% of 360,000 active; AID 624416, 2012; in the data active means inhibition above about 8.5%
RAM network inh: inhibitors of the yeast RAM network, primary screen, dse1pr::URA3 reporter, 5-FOA selection. S. cerevisiae dse1pr::URA3 reporter, 5-FOA growth OD615, 2 d; analog-sensitive cbk1-as2 kinase mutant strain. inhibition, % at 50 µM. 1.8% of 190,000 active. AID 868, 2007;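 active means inhibition above a set limit, 3 SD over mean compound inhibition, cut at about 8.4% in these data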;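 further: inhibition rescues growth on 5-FOA so higher OD means more RAM inhibition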
SKN-1 block: suppressors of acrylamide-induced Pgst-4::GFP reporter in worms, primary screen, SKN-1 inhibitor project, whole organism, uHTS, GFP/RFP fluorescence ratio, strain VP596; AID 624304, 2012; inhibition, % at 21.8 µM; C. elegans VP596 Pgst-4::GFP/RFP ratio, 24 h; 0.49% of 360,000 active;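 active means interference check ratio from 0.5 to 1.5 plus GFP to RFP signal ratio inhibition reaching or exceeding a fixed threshold, cut at about 30% in these data, passing the limit was not always enough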
EP2 antag: human EP2 receptor antagonists, primary screen, TR-FRET cAMP, C6 glioma cells; inhibition, % at 25 µM; AID 1422, 2008; 0.52% of 260,000 active; C6 glioma cells expressing human EP2; cells stimulated with saturating PGE2;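 active means percent inhibition above 40 after rounding to a whole number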;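 further: rat C6 glioma host cells with rolipram phosphodiesterase inhibitor present; the protocol text gives 20 µM as final concentration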
NR1D1 mod conf: modulators of Rev-erb alpha DNA binding, confirmation, biochemical, FITC-DNA, fluorescence polarization, single point. shares compounds with Rev-erbA mod. 90 min. activation, % at 25 µM. 61% of 3,000 active. AID 1259319, 2017;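 active means activation at or above a set limit, or at least 3 SD above the negative control mean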
RORg DNA counter: modulation of RORgamma DNA binding, dose response, counter-screen for Rev-erb alpha modulator project, biochemical, fluorescence polarization, FITC-DNA; shares compounds with Rev-erbA mod; purified RORgamma protein-FITC-DNA binding; IC50, µM; 8% of 910 active;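 active means Compounds whose fitted half-maximal concentration for disrupting protein-DNA binding is below 10 micromolar; the record names Rev-erb in its text, so the target is in doubt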
A number is an active result; – = inactive; · = no result shown.

SMILES	EP2 modulator	Rev-erbA mod	PG9 Ab binder	RAM network inh	SKN-1 block	EP2 antag	NR1D1 mod conf	others
Cc1nn(-c2ccccc2)c(N)c1C(O)(C(F)(F)F)C(F)(F)F	–	–	–	–	–	–	·
CCCSc1nc2c(cnn2-c2ccc(C)c(C)c2)c(=O)[nH]1	–	–	–	–	–	–	·
COc1ccc(C(C)(C)C)cc1NC(=O)C1=CC=CN2CCS(=O)(=O)N=C12	·	24.3	–	·	–	·	29.6	RORg DNA counter=–
CCOC(=O)c1sc(NC(=O)CSc2nc(C)cc(C)c2C#N)c(C#N)c1C	–	24	–	–	–	–	–
Cc1ccc(-n2c(SCC(=O)Nc3cccc(S(=O)(=O)NC4=NCCCCC4)c3)nc3ccccc3c2=O)cc1	–	79.8	–	9.8	–	–	42.4	RORg DNA counter=–
COc1cc(CC(=O)N2CCCC2c2nc3ccccc3[nH]2)cc(OC)c1OC (stereo not drawn)	–	·	·	·	·	·	·
Cc1cc(=O)oc2cc(OCC3CC(c4ccccc4)=NO3)ccc12 (stereo not drawn)	–	–	·	–	–	–	·
COc1ccc(-c2cc(=O)oc3c(C)c(OCC(=O)Nc4cccnc4)ccc23)cc1	·	27.6	–	·	–	·	–
Cc1nnc(NC(=O)CSc2ncnc3c2cnn3-c2ccccc2)s1	–	·	·	·	·	–	·
COc1ccc(CN(Cc2ccncc2)Cc2[nH]c3ccccc3c2C)cc1OC	–	·	·	·	·	–	·
O=C(CCCN1CCC(O)(c2cccnc2)CC1)c1ccccc1	–	·	·	·	·	·	·
CCc1cc2c(oc(=O)c3ccccc32)c(CN2CCOCC2)c1O	–	·	·	·	·	–	·
CCc1cc2ccc(C)cc2nc1SCC(=O)Nc1cc(C)on1	–	17	–	–	–	–	–
CCOC(=O)Cn1c(=NC(=O)C2CC2)sc2c(C)cc(C)cc21	–	17.9	21.4	·	–	–	–
COc1cccc(-c2nc(CS(=O)(=O)CC(=O)NCc3ccc(Cl)cc3)c(C)o2)c1	–	28.7	–	–	–	–	31.5	RORg DNA counter=–
Cc1ccc(-n2c(SCC(=O)Nc3cc(S(=O)(=O)N4CCOCC4)ccc3Cl)nc3ccccc3c2=O)cc1	–	–	–	–	–	–	·
Cc1onc(-c2ccccc2Cl)c1C(=O)OCN1C(=O)c2ccccc2C1=O	–	–	–	–	–	–	·
CN1CCS/C1=C/C=C1/SC(=S)N(Cc2ccccc2)C1=O	–	188	–	9.6	–	–	169	RORg DNA counter=–
COc1ccccc1C1OC2=C(Nc3ccc([N+](=O)[O-])cc3N2)C1=O (stereo not drawn)	–	–	–	·	–	–	·
Cc1cc(C)cc(N2CC(O)=C(c3nc4ccccc4c(=O)[nH]3)C2=N)c1	–	21	–	–	–	–	33	RORg DNA counter=–
O=c1c2ccccc2nnn1CSc1nnc(-c2cccs2)n1Cc1ccccc1	–	–	–	–	–	–	·
Cc1cc(NC(=O)CSc2nc3c(cc2C#N)CCCC3)no1	–	35.4	–	–	–	–	25.9
COc1nc(-c2ccccc2)ccc1-c1noc(-c2cccs2)n1	·	59.0	–	·	–	–	40.2	RORg DNA counter=–
COc1ccc2nc(SCC(=O)Nc3cc(C)on3)c(C#N)cc2c1	·	61	–	·	–	·	27
O=C(OCC(=O)N1N=C(c2ccc(Cl)cc2)CC1c1ccco1)c1cncc(Br)c1 (stereo not drawn)	·	–	–	·	–	·	·
SMILES	EP2 modulator	Rev-erbA mod	PG9 Ab binder	RAM network inh	SKN-1 block	EP2 antag	NR1D1 mod conf	others
CCOc1ccc(C2C(C#N)=C(N)Oc3c2c(C)nn3-c2ccc(C)cc2)cc1OCC (stereo not drawn)	–	·	·	·	·	–	·
O=c1ccc2cc(S(=O)(=O)N3CCN(c4cc(Cl)ccc4Cl)CC3)ccc2o1	–	–	–	–	–	–	·
CC(C)CC(=O)Nc1cccc(-c2nc3ccccc3o2)c1	–	33	–	–	–	–	26
CC(=O)N1N=C(c2cccs2)CC1c1ccc(Br)cc1 (stereo not drawn)	·	–	–	·	–	·	·
Cc1nc2ccc([N+](=O)[O-])cc2[nH]1	–	–	–	–	–	–	·
Cc1ccc(NC(=O)CCC(=O)OCCCC(F)(F)C(F)(F)F)cc1	–	–	–	–	–	–	·
COCCN(Cc1cc2cc(C)ccc2n2nnnc12)C(=S)Nc1ccc(C)cc1	–	104	–	–	–	–	49	RORg DNA counter=–
CCCCn1c(N)c(N(CC(C)C)C(=O)C2CC(=O)N(CCc3ccccc3)C2)c(=O)[nH]c1=O (stereo not drawn)	·	12	–	·	–	·	–
N#CC1=C(N)Oc2n[nH]c(C(F)(F)F)c2C1c1cccc(Cl)c1Cl (stereo not drawn)	–	·	·	·	·	–	·
Cc1nn(C)cc1C(=O)N1CCCC(c2ncncc2-c2ccncc2)C1 (stereo not drawn)	–	·	·	·	·	·	·
O=C(Nc1sc(NC(=O)c2ccco2)nc1-c1cccs1)c1ccccc1	–	·	·	·	·	–	·
N#Cc1cnc2cc(-c3ccccc3)nn2c1N	–	27	–	·	–	–	32	RORg DNA counter=–
COc1ccc(N(CCc2ccccn2)C(=O)c2cnc(C(C)(C)C)nc2)cc1	–	·	·	·	·	–	·
CC1CC(C)CN(c2oc(-c3ccccc3Cl)nc2C#N)C1 (stereo not drawn)	–	17.7	–	–	–	–	–
COc1ccccc1OCC(=O)N(Cc1nc(-c2ccccc2)no1)C(C)C	·	–	–	·	–	·	·
COc1ccc(NC(=O)c2sc3nc(N4CCCC4)c4c(c3c2N)CC(C)(C)OC4)cc1	·	126.9	–	·	–	·	80.4	RORg DNA counter=–
Cn1cncc1C#Cc1ccc2cc(C3(O)CCCCC3)oc(=O)c2c1	·	70	–	·	–	·	43	RORg DNA counter=–
CC(=O)c1ccc(NC(=O)COC(=O)c2ccccc2Sc2ccccc2C#N)cc1	–	54.6	–	–	–	–	31.3	RORg DNA counter=–
CCN(CC)S(=O)(=O)c1ccc(C(=O)NCc2ccc3c(c2)cc(C)n3C)cc1	–	–	–	–	–	–	·
O=C1C2C3C=CC(C3)C2C(=O)N1c1nc2ccccc2s1 (stereo not drawn)	–	–	–	–	–	–	·
COc1ccc(-c2cc3c(=O)n(CC(=O)NCc4ccc(Cl)cc4)ncn3n2)cc1	·	21	–	·	–	·	–
CC1Cc2ccccc2N1C(=O)CSc1nnc(Cc2ccccc2)n1C (stereo not drawn)	–	·	·	·	·	–	·
COc1cccc(C(=O)c2cc3cc(Cl)ccc3[nH]2)c1	·	19.9	–	·	–	·	–
CC1CCN(C(=O)Cn2c(SCC(=O)N3C(C)CCCC3C)nc3ccccc32)CC1 (stereo not drawn)	–	·	·	·	·	–	·
Cc1cc(NC(=O)CSc2nc3ccccc3cc2C#N)no1	·	27	–	·	–	·	18
CN1CCS/C1=C/C=C1\SC(=S)N(CC(=O)O)C1=O	–	302	–	–	–	–	246	RORg DNA counter=–
